Bioassay records (PubChem BioAssay)
Compounds with a hit are over-represented: about 19% of the library has one in this group of screens.
TDP1 cell noCPT: qHTS for Inhibitors of human tyrosyl-DNA phosphodiesterase 1 (TDP1): qHTS in cells in absence of CPT; DT40 Tdp1-/- hTDP1 cells, no CPT, ATP luminescence, 48 h; Potency, µM (titrated, usually from 46.2 µM), without a hit: top-dose activity change, negative = growth inhibition, most hits filed as inhibitors; actives 15% (n = 420,000); AID 686978, 2013; further: potency means the concentration at half of the fitted maximal effect; nearly all actives have a fitted effect of over 55% in size
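Stably hTDP1-transfected Tdp1-null chicken DT40 cells were treated with library compounds minus camptothecin and grown for at least 48 hr at 37 °C, after which cellular ATP was quantified by luminescence.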
ELG1 DNA repair: blocks ELG1-dependent DNA repair in HEK293T cells; HEK293T ELG1-luciferase reporter, luminescence, 16 h; DNA damage induced by 5-fluorouridine; Potency, µM (highest dose often 46.1 µM), for inactives: top-dose activity change, negative = inhibition, most hits filed as inhibitors; actives 2.3% (n = 330,000); AID 504467; further: potency means the concentration at half of the fitted maximal effect; nearly all actives have a fitted effect of over 55% in size
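Overnight (16 hr) co-exposure of 2,000 cells/well to 5-fluorouridine and compound at 37 °C preceded detection. Luciferase was quantified via ONE-Glo luminescence; loss of signal denotes inhibition.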
TDP1 cell CPT: growth inhibition of DT40 Tdp1-/-;hTDP1 cells with camptothecin (screen for TDP1 inhibitors) | Potency, µM (doses to about 46.2 µM), for inactives: at the highest dose activity change, negative = growth inhibition, most hits filed as inhibitors | chicken DT40 Tdp1-/-;hTDP1 cells + 20 nM CPT, ATP luminescence, 48 h | actives 12% (n = 420,000); further: potency means the concentration at half of the fitted maximal effect; nearly all actives have a fitted effect of over 55% in size
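Chicken DT40 Tdp1-/- cells complemented with human TDP1, 400 cells/well, exposed to compounds plus 20 nM camptothecin for at least 48 h at 37 C; viability read as ATP content by CellTiter-Glo luminescence.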
HT1080 IDH1KD tx: toxicity to HT-1080 IDH1 knockdown cells (counter line); HT-1080 IDH1 knockdown viability, ATP luminescence, 48 h; Potency, µM (doses to about 46.1 µM), inactives show at the highest dose activity, negative = toxicity, hits mostly cytotoxic; actives 2% (n = 360,000); AID 686971;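 further: potency means the concentration at half of the fitted maximal effect; 0% = DMSO wells and -100% = cell-free medium wells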
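Knockdown cells (IDH1KD HT-1080) received compounds 2 h after plating at 750 cells/well and were kept 48 h at 37 °C in 5% FBS RPMI. A CellTiter-Glo luminescence read gave % activity for curve fitting.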
IL-1B inflam inh: inflammasome signaling inhibition, IL-1 beta readout; THP-1 LPS/ATP IL-1B secretion, AlphaLISA, 16 h; hits give low values; activity change, % at 57.5 µM; actives 4.7% (n = 360,000); AID 743279; in the data active means activity change below about -50%; inconclusive means mostly about -30% to -49%
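THP-1 cells pretreated 1 hr with compounds (up to 57.5 uM final), then stimulated with LPS (250 ng/mL final) plus ATP (1.25 mM final); secreted IL-1B measured by AlphaLISA after 16 hr, decreased signal indicating inhibition.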
HT1080-NT tox: kills 2HG-producing HT-1080-NT fibrosarcoma cells. HT-1080-NT fibrosarcoma viability, CellTiter-Glo ATP luminescence, 48 h. Potency, µM (titrated, usually from 46.1 µM), inactives show at the top dose activity, negative = less viability, usual class: cytotoxic. actives 1.6% (n = 360,000);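 further: NT is the 2HG producing partner of a matched IDH1 knockdown line; potency means the concentration at half of the fitted maximal effect; 0% = DMSO-treated cells and -100% = media-only wells without cells; nearly all actives have a fitted effect of over 55% in size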
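HT-1080-NT; 750 cells/well; 5% FBS RPMI; 48 h compound, 37 degrees C; CellTiter-Glo luminescence; curve fitting and curve-class assignment.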
The depositor's hits bear a star; u = inconclusive; x = no result shown. Unless noted, the call rests on the fitted dose curve; in most records, active means well fitted curve in the direction sought with a large enough effect; inconclusive means small, poorly fitted or top-dose-only effect, or another doubt; inactive means no such curve, though single readings can be large; an effect the other way counts as inactive or inconclusive. Unless noted, on the % scale 0 is the no-effect control and ±100 the full control effect.

SMILES	TDP1 cell noCPT	ELG1 DNA repair	TDP1 cell CPT	HT1080 IDH1KD tx	IL-1B inflam inh	HT1080-NT tox
O=C(Nc1cccc2cccnc12)c1ccc(F)cc1	u	x	-27%	x	x	x
COc1ccc(-c2nc3c(Cl)cc(C(F)(F)F)cn3c2Cc2cccc(F)c2)cc1OC	18µM*	x	23µM*	-4%	u	0%
COc1ccc2oc(C(=O)Nc3nc4ccc(S(C)(=O)=O)cc4s3)c(C)c2c1	16µM*	11%	u	-3%	-52*	-3%
CCCCCC[N+](C)(C)CC/C=C1/c2ccccc2Sc2ccc(Cl)cc21	5.8µM*	-17%	7.3µM*	-24%	-24	-20%
Cc1ccccc1OC(=O)CSc1nnc(-c2ccc(F)cc2)o1	7%	x	-4%	x	x	x
COc1ccc(CN(C(C)=O)c2cc(C)c([N+](=O)[O-])cc2OC)cc1OC	u	x	-17%	0%	-24	-1%
Cn1ccnc1C(=O)c1cc(SCC(=O)NCc2ccccc2)nc2ccccc12	5.2µM*	8.2µM*	6.5µM*	u	65	10µM*
CCOC(=O)[C@H]1[C@H]2COc3ccc(Cl)cc3[C@@H]2N2C(=O)c3cc(F)c(F)cc3NC(=O)[C@@]12C	23µM*	-9%	u	u	-72*	-6%
COc1ccc(C)cc1-n1nnnc1SCC1CCCO1 (centres undefined)	0%	4%	u	-1%	0	2%
COC(=O)c1ccc(COc2cccc3c2OC(C)(C)C3)cc1	-28%	10%	u	-8%	6	-6%
CNc1oc(Cc2cccc3ccccc23)nc1C#N	-16%	0%	-16%	-6%	25	-19%
Cc1ccc(S(=O)(=O)N2CCN(Cc3nnc(-c4c(-c5ccccc5)noc4C)o3)CC2)cc1	15µM*	u	15µM*	-2%	-10	24%
Cc1c(C(=O)NCCN(C)C)oc2ccc(S(=O)(=O)N3CCC4(CC3)OCCO4)cc12	-7%	15%	1%	-9%	6	-16%
CC(C)C1CC(CCNCc2ccc(N(C)C)cc2)(c2ccccc2)CCO1 (centres undefined)	7.3µM*	-15%	7.3µM*	u	-100*	-7%
COc1cc(/C=C(\C#N)c2nc3ccccc3s2)cc([N+](=O)[O-])c1O	16µM*	u	u	-12%	92	-17%
CCOc1ccc(NC(=O)c2oc3ccccc3c2NC(=O)C(C)Oc2ccccc2)cc1 (centres undefined)	21µM*	x	u	x	x	x
Cc1c(Cl)cccc1NC(=S)NCCc1ccc(Cl)cc1	u	-10%	u	u	x	u
O=S(=O)(c1cccc(Cl)c1)n1c(/C=C/c2ccccc2Cl)nc2ccccc21	13µM*	x	18µM*	x	x	x
Cc1cc(OCC(=O)Nc2ccccn2)c2c(C)cc(=O)oc2c1	u	u	-25%	5%	-54*	18%
COc1ccccc1N1CCN(C(=O)Nc2ccc(F)c(Cl)c2)CC1	u	-4%	19%	3%	0	5%
CC(C)N1CCN(S(=O)(=O)c2ccccc2)c2ccccc21	u	x	u	-16%	20	-18%
COc1ccc(C(CNC(=O)Cc2ccccc2Cl)N2CCCCC2)cc1 (centres undefined)	-4%	22%	-16%	-15%	-52*	-5%
CN(C)CC(O)c1ccc(C=Cc2ccc(Cl)cc2)cc1 (centres undefined)	7.3µM*	x	7.3µM*	5.8µM*	-92*	-5%
CCOC(=O)C1=CN(Cc2ccco2)S(=O)(=O)N(CC)C1c1ccc(C(F)(F)F)cc1 (centres undefined)	16µM*	5%	23µM*	2%	-7	-3%
O=C([C@H](Cc1ccccc1)N1C(=O)c2ccccc2C1=O)N1CCOCC1	-13%	-3%	-14%	0%	14	9%
SMILES	TDP1 cell noCPT	ELG1 DNA repair	TDP1 cell CPT	HT1080 IDH1KD tx	IL-1B inflam inh	HT1080-NT tox
Cc1ccc(N=C2CCCN2Cc2ccccc2)c(C#N)c1	21µM*	12%	u	6%	-4	2%
Cc1cc(C)cc(N(C(=O)CNC(=O)c2ccco2)C(C(=O)NC2CCCCC2)c2ccncc2)c1 (centres undefined)	2%	2%	-1%	3%	1	-1%
CCO[C@H]1OC(C(=O)NCc2nc3ccccc3[nH]2)=C[C@@H](c2cn(C(C)=O)c3ccccc23)[C@@H]1CCCO	18µM*	x	u	-9%	-14	-9%
CCc1ccc(NC(=O)CSc2nccn2C2CCCC2)cc1	u	x	18µM*	x	x	x
CC(C)(C)c1ccc(C(=O)CC(Sc2ccc(Cl)cc2)C(=O)O)cc1 (centres undefined)	4.1µM*	u	3.3µM*	15µM*	-97*	12µM*
Cc1ccc2nc(N(CCCN(C)C)C(=O)c3ccc(Br)s3)sc2c1	23µM*	26%	u	u	-79*	u
O=[N+]([O-])CC(c1ccc(F)cc1)c1c[nH]c2ccccc12 (centres undefined)	6.5µM*	u	7.3µM*	u	0	u
O=C(COc1ccc([N+](=O)[O-])cc1)Nc1nnc(-c2cccnc2)s1	-2%	u	-11%	-3%	-13	0%
CCOc1ccc(CNC(=O)Cn2c(=O)c3cccn3c3ccc(F)cc32)cc1OC	-22%	x	-18%	x	x	x
COCOc1ccc(/C=C2/Oc3cc(OCOC)cc(OCOC)c3C2=O)c(OCOC)c1	23µM*	x	13µM*	2%	-12	-1%
CN(C)Cc1ccccc1-c1ccc2ncnc(N3CCOCC3)c2c1	21µM*	x	u	x	x	x
COC(=O)/C(C)=C/CC12OC(C)(C)C3CC(C=C4C(=O)c5cc6c(c(CCC(C)(C)Cl)c5OC431)OC1(C)CCC(=C(C)C)C6C1)C2=O (centres undefined)	-8%	x	2%	x	x	x
CC(CCCC(C)(C)O)NC(=O)c1cc(COc2ccc3ncccc3c2)on1 (centres undefined)	4.6µM*	2.6µM*	8.2µM*	-22%	-1	-5%
CCNc1ncc2nc(C)c(=O)n(C3CC3)c2n1	0%	x	10%	x	x	x
Cc1cc(=O)[nH]c(SCC(=O)N2CCCC(C)C2)n1 (centres undefined)	-1%	0%	-2%	11%	17	13%
CCc1cc2c(NCc3ccco3)ncnc2s1	13µM*	-1%	18µM*	-19%	-19	-14%
